Results taken from PubChem BioAssay AID1446 (The Scripps Research Institute Molecular Screening Center, 2008).
The campaign covered roughly 220,000 compounds. About 2,400 (1.1%) were called active. The sample holds actives, similar compounds and a random draw of the others, so the mix is not that of the screen.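 Rule for the calls: active = inhibition above the campaign mean plus 3 SD over all tested compounds (cut at about 24% in these data); inactive = the rest.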

Test: viability loss in Ba/F3 EpoR-JAK2V617F cells – cell-based, luminescence, JAK2V617F inhibitor project, primary screen (AID 1446);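 note: cytokine-independent growth of Ba/F3 cells driven by EpoR plus mutant JAK2; 0% = DMSO-treated cells and 100% = JAK inhibitor I control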
Settings: ATP luminescence, at 5.6 µM, stronger effect = higher value

Row | SMILES | inhibition
1 | O=c1[nH]c(CSc2ccccc2)nc2c1oc1ccccc12 | -0.61% (inactive)
2 | CCCNc1c(N)c(=O)c1=O | 1.36% (inactive)
3 | COc1ccc2nc(Nc3nc4ccc(NC(C)=O)cc4s3)sc2c1 | -4.43% (inactive)
4 | COc1ccc(Cc2cc(-c3ccc(F)cc3)n[nH]c2=O)cc1 | 1.71% (inactive)
5 | CC1CCCCN1S(=O)(=O)c1ccc(C(=O)Nc2nnc(-c3cccs3)o2)cc1 (stereo unspecified) | 36.5% (active)
6 | C=CCSc1nnc(NC(=O)c2ccc(NC(C)=O)cc2)s1 | -0.62% (inactive)
7 | O=S(=O)(Nc1n[nH]c(C(F)(F)F)n1)c1ccccc1 | -3.72% (inactive)
8 | CC(=O)Nc1cccc(OCC(=O)/C=C2\N(C)c3ccccc3C2(C)C)c1 | 37.5% (active)
9 | Cn1c(=O)c2c(nc(NCCc3ccccc3)n2Cc2ccccc2)n(C)c1=O | 1.54% (inactive)
10 | Cc1onc(C(=O)NN)c1-c1csc(COc2ccccc2)n1 | 3.97% (inactive)
11 | COc1ccc(NC(=O)CN2C(=O)CSC2=O)cc1 | -1.19% (inactive)
12 | Cc1ccc(NC(=S)N(CCN2CCCCC2)Cc2ccco2)cc1C | -2.95% (inactive)
13 | Clc1ccc(C[n+]2cc(-c3ccccc3)n3c2CCC3)cc1 | 70.5% (active)
14 | CC(C)CCN1CCN(C/C=C/c2ccco2)CC1CCO (stereo unspecified) | -3.77% (inactive)
15 | CC1=NOC(=O)/C1=C\c1ccccc1 | -4.85% (inactive)
16 | COc1ccc(Nc2cc(Cl)ccc2C(=O)O)cn1 | -1.48% (inactive)
17 | C=CCOC(=O)C1=C(C)NC(SCC(=O)OCC)=C(C#N)C1c1ccc(C)cc1 (stereo unspecified) | -0.33% (inactive)
18 | Cc1nc(C(=O)N2CCCC(C(=O)c3ccc(Cl)cc3)C2)cs1 (stereo unspecified) | -2.53% (inactive)
19 | CCOC(=O)C(=Cc1ccccc1OC)C(=O)OCC | -2.52% (inactive)
20 | COc1ccc(Cn2c(=O)cc(C)[nH]c2=S)cc1 | 2.03% (inactive)
21 | CCCN(CCC)S(=O)(=O)c1ccc(C(=O)NNC(=O)c2cc(OC)c(OC)c(OC)c2)cc1 | -3.01% (inactive)

Row | SMILES | inhibition
22 | CSc1nnc(-c2ccc(C(F)(F)F)cn2)o1 | -4.69% (inactive)
23 | C=CCNC(=O)CSc1nc2scc(-c3ccco3)c2c(=O)n1CC=C | -2.22% (inactive)
24 | Cc1cccc(NC(=O)c2ccc([N+](=O)[O-])o2)c1 | 38.7% (active)
25 | Cc1ccc(-c2c[n+](CC(=O)Nc3ccccc3)c3n2CCC3)cc1 | -4.7% (inactive)
26 | COC(=O)CNC(=O)c1ccccc1F | -2.64% (inactive)
27 | CCOc1cccc(-c2nnc3sc(COc4ccc(OC)cc4)nn23)c1 | -2.87% (inactive)
28 | C/C(=N\NC(N)=S)c1cccnc1 | -4.73% (inactive)
29 | CC(C)(C)C(=O)OCc1nc(-c2ccc(O)c(O)c2)cs1 | 83.4% (active)
30 | CON(C)S(=O)(=O)c1ccc2c(c1)NC(=O)C1CCCN21 (stereo unspecified) | 1.23% (inactive)
31 | Cc1ccc(NC(=O)OCc2cncs2)cc1 | 4.29% (inactive)
32 | NNC(=O)c1oc2nc(-c3ccccc3)cc(-c3ccco3)c2c1N | -4.49% (inactive)
33 | O=C(Nc1ccccc1Cl)c1ccc2nsnc2c1 | 0.05% (inactive)
34 | CCN(CCNC(=O)C1=C(C)C(=O)OC12CCC(C)CC2)c1ccccc1 (stereo unspecified) | -2% (inactive)
35 | Nc1cccc(CCc2nc3ccccc3[nH]2)c1 | -1.26% (inactive)
36 | CN(Cc1ccc2nsnc2c1)Cc1nc(Cc2cccc(F)c2)no1 | 47.5% (active)
37 | CC(NC(=O)c1cccc2ccccc12)c1ccc2c(c1)CCCC2 (stereo unspecified) | 64.5% (active)
38 | COc1ccc(CCNC(=O)C(=O)NCC2CCNCC2)cc1OC | -3.6% (inactive)
39 | COc1ccc(OC(C)C(=O)NCCc2nc3ccccc3[nH]2)cc1 (stereo unspecified) | -2.24% (inactive)
40 | O=C(Cc1ccc2c(c1)CCCC2)Nc1ccccc1Cl | 3.77% (inactive)
41 | CC1C(=O)NC(=O)C1c1ccccc1 (stereo unspecified) | -4.47% (inactive)
42 | CCCCCCNC(=O)CSc1nccn1Cc1ccccc1 | -2.6% (inactive)

Row | SMILES | inhibition
43 | CC(C)[C@@H]1NC(=O)c2cc([N+](=O)[O-])cc(I)c2NCCC[C@@H](C(=O)NC(CC(=O)O)C(N)=O)NC(=O)[C@H](CO)NC1=O (stereo partly specified) | 1.14% (inactive)
44 | Cc1ccc(NC(=O)CC2S/C(=N/N=C3\CCCc4ccccc43)NC2=O)cc1 (stereo unspecified) | -2.25% (inactive)
45 | CCCC(=O)Nc1nc2ccc(NC(=O)c3cccnc3)cc2s1 | 2.04% (inactive)
46 | CCCn1c(NC(=O)C23CC4CC(CC(O)(C4)C2)C3)nc2ccccc21 | 53% (active)
47 | COc1ccc(CS(=O)/C(Cl)=C(/Cl)C(=O)Nc2ccc(OC)nc2)cc1 (stereo unspecified) | 101% (active)
48 | Cc1nc2ccc(C(=O)O)cc2[nH]1 | -7.6% (inactive)
49 | O=C(CN1CCCCC1)Nc1ccccc1Cl | 1.81% (inactive)
50 | CCCC1=Nc2cc(C(=O)NCc3ccco3)ccc2Sc2ccccc21 | 81.1% (active)
51 | Cc1noc(C)c1COc1cccc(C(=O)Nc2cccnc2)c1 | -0.6% (inactive)
52 | N#Cc1ccc(OCc2nnc(-c3ccc([N+](=O)[O-])cc3)o2)cc1 | 1.03% (inactive)
53 | CCOC(=O)c1ccc(N=C2SC(C(=O)NC)CC(=O)N2CCc2ccccc2)cc1 (stereo unspecified) | 1.63% (inactive)
54 | CC(C)c1nc2ccc(C(=O)O)cc2[nH]1 | -2.92% (inactive)
55 | O=C(O)CCC(=O)Nc1nc2ccc([N+](=O)[O-])cc2s1 | 3.19% (inactive)
56 | COc1ccc(/C=N/OCC(=O)N(Cc2ccccc2)c2ccccc2C(=O)O)cc1 | -2.1% (inactive)
57 | CSCCC(NS(=O)(=O)c1ccc2c(c1)oc(=O)n2C)C(=O)NCc1ccccc1 (stereo unspecified) | -3.72% (inactive)
58 | CC(=O)c1ccc(NC(=O)CSC(=S)N2CCCC2)cc1 | -0.78% (inactive)
59 | CC(=O)Nc1ccc(C(=O)/C=C/c2ccc[nH]2)cc1 | 0.42% (inactive)
60 | CC[n+]1c(C)n(-c2ccccc2)c2ccc(NC(C)=O)cc21 | 70.6% (active)
61 | COc1cc2c(cc1/C=C1/NC(=O)N(c3ccccc3)C1=O)OCO2 | 0.39% (inactive)
